Experimental data taken from PubChem BioAssay AID1159580 (chemical genetic matrix, 2015).
“And” between values parts separate entries of the source, which are not always exact repeats. Equal entries are not always repeated. About 2,000 (36%) of roughly 5,500 compounds were called active. Another 18% or so got no clear call; they are omitted. Rule as the data show it: active = normalized growth mostly below about 0.91 (no sharp cut-off); inconclusive = no clear call, values can overlap the other calls; inactive = mostly above about 0.92. Some of the results follow.

Assay: chemical genetic growth profiling, strain panel (AID 1159580);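 also: tested at 20 µM; growth read once vehicle control cultures reached saturation at 30 °C; 1 = growth at the plate median or of vehicle wells; lower values mean less growth of the strain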
Settings: S. cerevisiae deletion strains, growth OD

Measured: normalized growth

O=C(O)c1cccnc1C(=O)O
inactive: locus YAL013W, strain DEP1, hits give low values 1.01 and 1.02 | locus YAL021C, strain ccr4, hits give low values 1.02 | locus YAL026C, strain drs2, hits give low values 1 | locus YAL030W, strain snc1, hits give low values 0.999 | locus YAL040C, strain CLN3, hits give low values 1.05 | locus YBL061C, strain skt5, hits give low values 1 | locus YBR009C, strain hhf1, hits give low values 1.03 | locus YBR021W, strain FUR4, hits give low values 1.03 | locus YBR023C, strain chs3, hits give low values 0.996 | locus YBR171W, strain sec66, hits give low values 0.992 | locus YBR229C, strain ROT2, hits give low values 1.03 | locus YBR231C, strain swc5, hits give low values 1.04 | locus YBR279W, strain paf1, hits give low values 0.998 | locus YCL011C, strain gbp2, hits give low values 1.02 | locus YCL016C, strain dcc1, hits give low values 1.01 | locus YCL029C, strain bik1, hits give low values 0.991 | locus YCL061C, strain MRC1 (second series), hits give low values 1 | locus YCL069W, strain vba3, hits give low values 1 | locus YCR088W, strain abp1, hits give low values 0.99 | locus YDL005C, strain med2, hits give low values 0.98 | locus YDL035C, strain GPR1, hits give low values 1.03 | locus YDL040C, strain nat1, hits give low values 0.985 | locus YDL074C, strain BRE1, hits give low values 1.07 | locus YDL101C, strain DUN1, hits give low values 1.04 | locus YDL134C, strain PPH21, hits give low values 1.03 | locus YDL185W, strain tfp1, hits give low values 0.976 | locus YDL192W, strain arf1, hits give low values 1 | locus YDR001C, strain nth1, hits give low values 0.99 | locus YDR069C, strain doa4, hits give low values 1 | locus YDR101C, strain arx1, hits give low values 0.997 | locus YDR137W, strain rgp1, hits give low values 1.01 | locus YDR150W, strain NUM1, hits give low values 1.02 | locus YDR159W, strain sac3, hits give low values 0.986 | locus YDR162C, strain NBP2, hits give low values 1.02 | locus YDR195W, strain ref2 1.05 | locus YDR297W, strain sur2, hits give low values 1 | locus YDR318W, strain mcm21, hits give low values 0.997 | locus YDR334W, strain swr1, hits give low values 0.979 | locus YDR335W, strain msn5, hits give low values 1 | locus YDR363W, strain ESC2, hits give low values 1.04 | locus YDR388W, hits give low values 0.986 | locus YDR392W, strain spt3, hits give low values 0.984 | locus YDR502C, strain sam2, hits give low values 1.01 | locus YEL003W, strain gim4, hits give low values 0.995 | locus YEL037C, strain rad23, hits give low values 0.989 | locus YEL061C, strain CIN8 (second series), hits give low values 0.979 | locus YEL061C, strain CIN8, hits give low values 1.02 | locus YER002W, strain NOP16, hits give low values 0.994 | locus YER015W, strain faa2, hits give low values 1.01 | locus YER016W, strain bim1, hits give low values 0.967 | locus YER110C, hits give low values 1 | locus YER111C, strain swi4, hits give low values 0.986 | locus YER155C, strain BEM2 (second series), hits give low values 1.05 | locus YER155C, strain BEM2, hits give low values 1.01 | locus YER167W, strain BCK2, hits give low values 1.02 | locus YFR010W, strain ubp6, hits give low values 1.03 | locus YGL078C, strain dbp3, hits give low values 0.983 | locus YGL086W, strain mad1, hits give low values 1.01 | locus YGL167C, strain pmr1, hits give low values 1 | locus YGL173C, strain kem1, hits give low values 1 | locus YGL227W, strain vid30, hits give low values 0.972 | locus YGL240W, strain doc1, hits give low values 1.01 | locus YGL248W, strain PDE1, hits give low values 1.03 | locus YGL253W, strain hxk2, hits give low values 1.01 | locus YGR078C, strain PAC10, hits give low values 1.01 | locus YGR135W, strain pre9, hits give low values 1.01 | locus YGR229C, strain SMI1, hits give low values 1.04 | locus YGR252W, strain gcn5, hits give low values 0.938 | locus YHR013C, strain ard1, hits give low values 1 | locus YHR027C, strain rpn1, hits give low values 1.02 | locus YHR030C, strain SLT2, hits give low values 1.02 and 0.992 | locus YHR079C, strain IRE1 (second series), hits give low values 0.981 | locus YHR079C, strain IRE1, hits give low values 1 | locus YHR094C, strain hxt1, hits give low values 0.983 | locus YHR129C, strain ARP1, hits give low values 1.01 | locus YHR142W, strain chs7, hits give low values 1.02 | locus YHR200W, strain rpn10, hits give low values 0.984 | locus YIL066C, strain RNR3, hits give low values 1.05 | locus YIL073C, strain SPO22, hits give low values 1.01 | locus YIL125W, strain kgd1, hits give low values 0.971 | locus YIR030C, strain dcg1, hits give low values 0.998 | locus YJL092W, strain hpr5, hits give low values 0.99 | locus YJL095W, strain BCK1 (second series), hits give low values 1.01 | locus YJL095W, strain BCK1, hits give low values 1.07 and 0.998 | locus YJL115W, strain asf1, hits give low values 0.984 | locus YJL129C, strain trk1, hits give low values 0.986 | locus YJL134W, strain LCB3, hits give low values 1.01 | locus YJL154C, strain vps35, hits give low values 0.998 | locus YJL164C, strain tpk1, hits give low values 1.03 | locus YJL166W, strain qcr8, hits give low values 1.03 | locus YJL168C, strain set2, hits give low values 0.978 | locus YJL187C, strain SWE1 (second series), hits give low values 1.05 | locus YJL187C, strain SWE1, hits give low values 1 | locus YJR043C, strain POL32, hits give low values 1.02
